Compound activity: PubChem BioAssay, National Center for Advancing Translational Sciences (NCATS)
GPT2 inh – inhibitors of human GPT2 alanine aminotransferase; Q8TD30; Recombinant GPT2, coupled pyruvate oxidase/HRP Amplex Red fluorescence; Potency, µM (top dose mostly 57.7 µM), usual class: inhibitors; actives 0.25% (n = 100,000); AID 1671188; also: nearly all actives have a fitted effect of over 60% in size
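Fluorescence of coupled pyruvate oxidase/HRP/Amplex Red system (50uM Amplex, 30 min, dark) reports pyruvate formed by GPT2. Enzyme reaction: 10ng/uL GPT2, 2mM L-alanine, 250uM a-KG, 30 min room temperature, pH 7.5; 50uM AOA control.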
HEK cytotox – kills HEK 293 cells; HEK 293 viability, ATP luminescence (CellTiter-Glo), 48-72 h; Potency, µM (highest dose often 115 µM), actives largely listed as inhibitors; actives 6.6% (n = 94,000); also: nearly all actives have a fitted effect of over 60% in size
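250 HEK 293 cells/well; compound by pintool; incubated 48 or 72 hr at 37 degree Celsius; CellTiter-Glo added, 10 min RT, luminescence imaged.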
NPR1 antag – antagonists of human natriuretic peptide receptor Npr1; P16066; HEK293 hNpr1 GloSensor cGMP, ANP-stimulated luminescence; Potency, µM (series often up to 46.3 µM), hits mostly inhibitors; actives 1.6% (n = 76,000); AID 1347048; calls by dose curve; also: nearly all actives have a fitted effect of over 60% in size
Target sequence (P16066 whole entry, looked up): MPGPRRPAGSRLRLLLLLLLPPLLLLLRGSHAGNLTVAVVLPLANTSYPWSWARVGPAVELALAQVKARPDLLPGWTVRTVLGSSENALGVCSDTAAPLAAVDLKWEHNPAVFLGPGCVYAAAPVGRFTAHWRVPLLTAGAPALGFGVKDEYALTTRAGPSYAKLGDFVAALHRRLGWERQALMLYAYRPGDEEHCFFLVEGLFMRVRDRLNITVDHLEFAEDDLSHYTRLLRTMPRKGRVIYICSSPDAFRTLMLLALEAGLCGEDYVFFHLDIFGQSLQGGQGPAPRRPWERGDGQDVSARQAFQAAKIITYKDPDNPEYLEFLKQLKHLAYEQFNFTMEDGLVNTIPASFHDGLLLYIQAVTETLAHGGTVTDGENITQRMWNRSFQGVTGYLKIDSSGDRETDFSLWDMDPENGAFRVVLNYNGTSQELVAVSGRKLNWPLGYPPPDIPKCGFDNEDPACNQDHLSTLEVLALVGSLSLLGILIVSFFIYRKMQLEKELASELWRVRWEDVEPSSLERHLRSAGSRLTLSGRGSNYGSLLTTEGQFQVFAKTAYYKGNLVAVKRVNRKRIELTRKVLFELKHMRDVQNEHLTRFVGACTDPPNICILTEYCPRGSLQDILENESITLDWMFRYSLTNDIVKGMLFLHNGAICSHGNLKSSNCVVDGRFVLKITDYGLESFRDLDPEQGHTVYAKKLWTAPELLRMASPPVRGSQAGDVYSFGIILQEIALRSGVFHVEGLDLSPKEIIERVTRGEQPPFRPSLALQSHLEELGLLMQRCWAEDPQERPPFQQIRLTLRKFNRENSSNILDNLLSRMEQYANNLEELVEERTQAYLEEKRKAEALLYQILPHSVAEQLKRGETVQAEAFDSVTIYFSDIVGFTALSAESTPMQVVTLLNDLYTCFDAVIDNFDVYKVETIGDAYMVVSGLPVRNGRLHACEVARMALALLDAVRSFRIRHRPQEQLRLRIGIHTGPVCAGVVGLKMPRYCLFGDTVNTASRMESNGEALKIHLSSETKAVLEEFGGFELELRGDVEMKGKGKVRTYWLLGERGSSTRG
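HEK293 cells stably expressing human Npr1 and cGMP GloSensor pGS-40F, loaded 2 h with 2% GloSensor reagent, given compound 30 min at room temperature. Luminescence read before and 20 min after 0.1 nM hNppA.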
NIH3T3 tox – NIH 3T3 cell cytotoxicity. AID 1345082. NIH 3T3 viability, CellTiter-Glo ATP luminescence, 48-72 h. Potency, µM (highest dose often 96.7 µM), actives largely listed as inhibitors. actives 4.3% (n = 94,000); also: nearly all actives have a fitted effect of over 55% in size
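Cells were seeded at 400 per well, treated with pin-transferred compound, and kept 48 or 72 hr at 37 °C before CellTiter-Glo addition and luminescence imaging of cellular ATP.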
FLuc inh – blocks purified firefly luciferase enzyme activity | AID 1347043 | P08659 | actives 2.5% (n = 76,000) | Potency, µM (top dose mostly 115 µM), most hits filed as inhibitors | purified P. pyralis luciferase, luminescence, biochemical; also: nearly all actives have a fitted effect of over 65% in size
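Luminescence read by CCD imaging after purified firefly luciferase (10nM final) was added to substrate buffer holding 10uM D-luciferin and 10uM ATP, pH 7.5, pre-dosed with compound.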
Numbers stand for hits; n = inactive; u = inconclusive; x = no result given; ! = not confirmed by another sample; [ ] = dose if it differs, or a comment. Rows were chosen to be rich in hits. Some 10% of all compounds tested hit in one or more screens of this group. Unless noted, calls follow the shape of the dose curve; as a rule, active = well fitted curve in the direction sought with a large enough effect; inconclusive = small, poorly fitted or top-dose-only effect, or another doubt; inactive = no such curve, though single readings can be large; an effect the other way counts as inactive or inconclusive.

SMILES	GPT2 inh	HEK cytotox	NPR1 antag	NIH3T3 tox	FLuc inh
Cc1ccc([S+](=O)([O-])N2CCCC(C(=O)N3CCC(c4nc5ncccc5[nH]4)CC3)C2)cc1 (centres undefined)	n	50.1µM	x	u	x
Cc1cnc(CC2CCN(S(=O)(=O)c3ccc4c(c3)CCC4)C2)n1CC1CC1 (centres undefined)	n	50µM	u	u	n
CCc1cccc(NC(=O)c2cc3n(n2)CC(c2ccc(Cl)cc2)OC3)c1 (centres undefined)	n	u	u	u	n
Cc1c(-c2ccc(F)cc2)[nH]c2ccc(CNC(=O)c3cnn(C)c3)cc12	n	39.8µM	u	u	25.1µM
COc1ccc(-n2nc(C3CCCN(C(=O)c4ccccc4C)C3)[nH]c2=O)cc1 (centres undefined)	n	u	n	n	n
O=C(NC1CC1)c1nc(-c2ccc(F)cc2)c2ccccn12	n	89µM!	n	u	n
Cc1ccc(-n2c(C3CCN(C(=O)c4cccc(C)c4)CC3)n[nH]c2=O)cc1	n	n	n	u	n
CC(=O)N1CCC(Nc2cc(-c3ccc(Cl)cc3)nc3c(C)noc23)CC1	u	u	n	u	n
O=C(c1ccc(C(F)(F)F)cc1)N1CCn2c(nn(-c3ccc(C(F)(F)F)cc3)c2=O)C1	n	u	x	u	x
CCNC(=O)N[C@@H]1C=C[C@@H](c2c(C)nn(-c3ccccc3[N+](=O)[O-])c2C)C1	n	u	n	n	u
CN(c1ccccc1)c1cc(=O)c2ccnc(N3CCN(c4ccccn4)CC3)c2o1	u	35µM	n	u	n
CN(C)c1ccc(-c2nnc([C@H]3CCN(CC4CC4)C3)o2)cc1	n	n	n	n	n
CN(Cc1cccnc1)C1CN(C(=O)c2cccn2C)C1	n	n	x	n	x
c1cnc2nc(C3CCN(CC4CCCCC4)C3)[nH]c2c1 (centres undefined)	n	u	n	n	20µM
CCS(=O)(=O)N(C1CC1)C1CCOC2(CCN(C(=O)c3ccc(OC)cc3)CC2)C1 (centres undefined)	n	n	n	n	n
COc1ccc(C(=O)N2CCN(C(=O)c3nc4cccnc4n(C4CC4)c3=O)CC2)cc1	n	n	x	n	x
CC1(C(=O)NC2CCN(Cc3ccccc3)CC2)CCCCC(=O)N1 (centres undefined)	n	n	n	n	n
Cc1noc(C)c1-c1cc2cc(CO)oc2c(NC2CCOCC2)n1	n	u	n	25.1µM	n
CCOc1ccccc1C(=O)N1CCCC2(C1)NC(=O)N(Cc1ccc(Cl)cc1)C2=O (centres undefined)	n	79µM	n	u	n
Cc1nn(-c2ccccc2)c2c1C(C)N(C1CN(C(=O)c3ccc(C(F)(F)F)cc3)C1)C2=O (centres undefined)	x	40µM	x	u	x
Cc1ccc(-c2ccc3nnc(CNC(=O)COc4ccccc4)n3n2)cc1C	n	u	n	n	n
Cc1cccc(-c2cccc(CN3CCCC(C(=O)N4CCOCC4)C3)c2)c1 (centres undefined)	n	u	x	u	x
Cc1ccc(-c2c(C(=O)NCc3cccc(C(F)(F)F)c3)nc3sccn23)cc1	n	22.4µM	x	u	x
Cn1nccc1C(=O)N1CCC(Oc2ccc(-c3noc(-c4ccccc4)n3)cc2)C1 (centres undefined)	n	22µM	x	u	x
O=C(NCCN[S+](=O)([O-])c1cccc(C(F)(F)F)c1)c1ccc(-c2cncnc2)cc1	x	89µM	x	n	x
SMILES	GPT2 inh	HEK cytotox	NPR1 antag	NIH3T3 tox	FLuc inh
Cc1ccc(C(=O)NCCn2ccn3nc(-c4ccc(C)c(C)c4)cc3c2=O)cc1	n	n	n	n	n
O=C(NCc1cccnc1)c1cn2cc(-c3ccc(C(F)(F)F)cc3)sc2n1	n	20µM	x	u	x
COc1ccc(NC(=O)c2ccc3c(c2)OCCN(C2CCC2)C3)cn1	n	u	n	n	n
Cc1cc(C(=O)NCC(=O)N2CCCCCNC(=O)CC2c2ccccc2)nn1C (centres undefined)	n	n	n	n	n
N#Cc1cccnc1-c1ccc(C(=O)N2CCC(NC(=O)Nc3ccccc3)CC2)cc1	n	u	x	u	x
COc1ccc(C(=O)NC2CCCN(Cc3ccc(-c4cc(C)cc(C)c4)cc3)C2)cc1 (centres undefined)	n	n	x	n	x
CC1(C(=O)NCc2ccccc2)CN(Cc2ccccc2)Cc2ccc(N3CCOCC3)nc21 (centres undefined)	n	50µM	n	u	n
COc1ccc(NC(=O)N[C@H]2CO[C@H]3[C@@H]2OC[C@H]3OC(=O)Nc2ccc(OC)cc2)cc1	n	n	n	n	u
OCc1ccc(CN2CCC[C@H]2c2nc(-c3ccc(N4CCOCC4)nc3)no2)o1	n	u	n	n	n
C#CCNC(=O)c1cc(-c2cccc(C(F)(F)F)c2)nc2c1cnn2C	x	u	x	10µM	x
O=C(NCc1cccs1)C1CCCN(Cc2cccc(-c3ccc(F)cc3F)c2)C1 (centres undefined)	n	45µM	x	u	x
O=C(Cc1cccc(Cl)c1)NC1CCN(Cc2cccc(-c3cccs3)c2)CC1	n	22µM	x	11µM	x
CCOCCNC(=O)C1CCCN(Cc2cccc(-c3ccccc3OC)c2)C1 (centres undefined)	n	40µM	x	u	x
CCNC(=O)OC1CCN(C(=O)c2ccc3c(c2)OCCCO3)CC(=O)N(C)c2ccccc21 (centres undefined)	x	n	x	u	x
Cc1cc2cc(-c3c(C)noc3C)nc(-c3ccccc3)c2o1	n	u	n	u	n
O=C1Nc2ccccc2CC12CCN(Cc1ccc(Cl)cc1)CC2	n	89.1µM	x	u	x
CCN(C(=O)CCC(=O)N1CCC(c2nc(C(=O)N3CCCC3)c(C)o2)CC1)c1ccccc1	n	u	x	u	x
COc1ccc(S(=O)(=O)Nc2nnc(CC(C)C)s2)cc1	n	x	x	x	x
COCc1ccc2c(c1)c(OC(C)(C)C(=O)NC1CCC(O)CC1)nn2CCC(C)C (centres undefined)	n	u	n	13µM	n
COC(=O)c1ccc2nc(C[C@@H]3C[C@@H](C(C)C)[C@H](CN(C)C)C=C3C)[nH]c2c1	u	u	n	70.8µM	n
CCCn1c(C)cnc1CC1CCN(S(=O)(=O)c2ccc3c(c2)CCC3)C1 (centres undefined)	n	u	n	u	n
O=C(NCCc1ccccc1)N1CCC(c2noc(COc3ccc(F)cc3)n2)C1 (centres undefined)	u	45µM	x	u	x
Cc1ccc(C2Cn3nnc(C(=O)N4CCC(C(=O)Nc5ccc(F)c(C)c5)CC4)c3CO2)cc1 (centres undefined)	n	n	n	n	u
COc1cccc(NC(=O)c2cc(-c3ccc(C(F)(F)F)cc3)nc3c2cnn3C)c1	x	40µM	x	u	x
CCCCOC(=O)N1CCC(N2CCCC(C(=O)N3CCOCC3)C2)CC1 (centres undefined)	n[11.5 µM]	n	n	n	n
COc1cc(NC(=O)c2cc3n(n2)CC(c2ccc(Cl)cc2)OC3)cc(OC)c1OC (centres undefined)	n	45µM	n	u	n
Cc1noc2c(NCCN(C)C)cc(-c3cccc(C(F)(F)F)c3)nc12	n	32µM	n	32µM	n
COCCNc1ncc(-c2ccccc2)c2c1OCC2	n	u	n	u	28.2µM
Cc1noc(C)c1-c1cc2cc(C(C)C)oc2c(N(C)CCN(C)C)n1	u	35µM	n	25µM	n
